TDP1 inh = blocks human tyrosyl-DNA phosphodiesterase 1; 0.28% of 350,000 active; Q9NUW8; Potency, µM (top dose mostly 130 µM), for the others: at the top dose activity change, negative = inhibition, usual class: inhibitors; recombinant TDP1, AlphaScreen DNA substrate cleavage; also: % is scaled to controls: 0 for no effect and ±100 for the full control effect; nearly all actives have a fitted effect of over 40% in size
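Recombinant E. coli-expressed Tdp1 (1 nM) preincubated with compound 15 min at RT, then 5'-biotin/3'-phosphotyrosine-FITC DNA substrate (15 nM) added for 5 min. AlphaScreen beads (10 ug/ml) added, 10 min RT; tyrosine-FITC cleavage read as signal loss.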
DT40 TDP1 CPT = DT40-hTDP1 cell growth loss with CPT. Potency, µM (top dose mostly 46.2 µM), for inactives: at the highest dose activity change, negative = growth inhibition, hits mostly inhibitors. chicken DT40 Tdp1-/-;hTDP1 cells + 20 nM CPT, ATP luminescence, 48 h. 12% of 420,000 active; also: % is scaled to controls: 0 for no effect and ±100 for the full control effect; nearly all actives have a fitted effect of over 55% in size
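Chicken DT40 Tdp1-/- cells stably complemented with human TDP1 were seeded at 400 cells/well in medium containing 20 nM camptothecin, exposed to pin-transferred compounds, and grown at 37 °C for at least 48 hr. Viability was read as ATP luminescence.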
TDP1 cell noCPT = qHTS for Inhibitors of human tyrosyl-DNA phosphodiesterase 1 (TDP1): qHTS in cells in absence of CPT; DT40 Tdp1-/- hTDP1 cells, no CPT, ATP luminescence, 48 h; Potency, µM (titrated, usually from 46.2 µM), without a hit: at the highest dose activity change, negative = growth inhibition, most hits filed as inhibitors; 15% of 420,000 active; AID 686978, 2013; also: % is scaled to controls: 0 for no effect and ±100 for the full control effect; nearly all actives have a fitted effect of over 55% in size
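Readout: luminescence from CellTiter-Glo after 30 min in the dark at RT. Cells: DT40 Tdp1-/- with stable hTDP1, 400/well. Exposure: compounds alone, ≥48 hr, 37 °C.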
ClpP mod = qHTS Assay for Activators of ClpP | ATP-dependent Clp protease proteolytic subunit (Bacillus subtilis (strain 168)), P80244 | 1.9% of 340,000 active | purified B. subtilis ClpP, FRET peptide cleavage, 20 min | AID 651965, 2013 | Potency, µM (series often up to 57.5 µM), inactives show top-dose activity change, negative = active; active = well fitted falling curve with a large enough effect; inconclusive = small, poorly fitted or top-dose-only effect; inactive = no such curve, though single readings can be large or run the other way; also: the source files actives as falling curves though it sought activators and does not explain the sign; nearly all actives have a fitted effect of over 65% in size
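Buffer: 100 mM Tris/HCl pH8, 100 mM KCl, 0.05% low protease BSA, 2.5% glycerol, 0.01% Tween-20. ClpP 10 microg/mL final; 20 min RT; delta FRET normalized to ADEP and DMSO controls.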
* hit, by the source's call; ? = inconclusive; nt = no result given; [ ] = remark or other dose. Shown are actives, neighbours in structure and some others; about 17% of the full set was active somewhere. Unless noted, calls follow the shape of the dose curve; as a rule, active = well fitted curve in the direction sought with a large enough effect; inconclusive = small, poorly fitted or top-dose-only effect, or another doubt; inactive = no such curve, though single readings can be large; an effect the other way counts as inactive or inconclusive. Potency is read from the fitted curve at half-maximal effect.

SMILES	TDP1 inh	DT40 TDP1 CPT	TDP1 cell noCPT	ClpP mod
Nc1nn2c(-c3ccccc3)cc(=O)[nH]c2c1N=Nc1ccc(Br)cc1	3%	?	16µM*	1%
Cc1cccc(N=N/C(=C\O)C(=O)c2ccc(Br)cc2)c1	6%	8.2µM*	?	nt
CC(C)CCn1c(CN2CCN(c3cccc(Cl)c3)CC2)nc2c1c(=O)n(C)c(=O)n2C	nt	?	23µM*	-1%
C/C=C1\[C@H]2C=C(C)C[C@]1(N)c1ccc(=O)[nH]c1C2	nt	-4%	-3%	nt
COc1ccccc1CCNC(=O)CCc1c(C)c2cc3c(C)coc3cc2oc1=O	7%	16µM*	?	4%
COC(=O)c1c(O)c2ccccc2[nH]c1=O	-5%	-2%	-4%	-7%
COc1cc(/C=N\NC(=O)c2ccc(-c3ccccc3)cc2)cc(OC)c1O	3%	?	-25%	-7%
Cc1ccc(C(=O)C=Cc2cccc(C)c2)cc1	nt	?	18µM*	nt
NC(=S)NN=Cc1nccc2c(N)cccc12	nt	1.8µM*	1.2µM*	2%
CCCCSCCCNC(=O)CCCN1C(=O)c2ccccc2Sc2ncccc21	nt	?	16µM*	-4%
COc1ccc(CCNC(=O)c2cc3c(=O)n4ccccc4nc3n(CCN3CCOCC3)c2=N)cc1	6%	3.7µM*	2.6µM*	3%
COCc1nnc(NC(=O)c2ccc(S(=O)(=O)N3CCOCC3)cc2)o1	4%	-9%	-3%	3%
CCC1(c2ccccc2)NC(=O)N(CC(=O)NNC(=O)c2ccc(F)cc2)C1=O (centres undefined)	5%	-13%	-7%	1%
Cc1ccc(Cl)cc1NC(=O)N1CCc2cc(S(=O)(=O)N3CCC(C)CC3)ccc21	3%	-26%	-11%	5%
Cc1ccc2nc(/C(C#N)=C/c3ccc(O)c(O)c3)[nH]c2c1	8%	18µM*	18µM*	nt
CCN(CC)C(=O)N1c2ccccc2C=Cc2ccccc21	4%	9.2µM*	10µM*	0%
COc1ccccc1NC(c1ccc(Cl)cc1)c1nnc(-c2cccc(F)c2)o1 (centres undefined)	-2%[12.3 µM]	?	?	-4%
COc1ccc(CCNC(=O)c2ccc(-c3ccc([N+](=O)[O-])cc3Cl)o2)cc1OC	8%	7.3µM*	8.2µM*	0%
COCc1ccc(CN2CCOc3c(cc(-c4ccc(SC)cc4)cc3OC)C2)o1	nt	1%[9.04 µM]	-21%	nt
CCOC(=O)c1c(NC(=O)c2cccs2)sc(CC)c1-c1cccs1	nt	?	-29%	32µM*
O=C(Nc1sc2c(c1C(=O)Nc1ccccc1)CCC2)c1ccc(Br)cc1	-10%[12.3 µM]	-31%	-28%	-16%
CCOC(=O)c1c(NC(=O)/C=C/C(=O)O)sc(C)c1-c1ccc(Cl)cc1	5%	?	13µM*	0%
Cc1ccccc1CN1CCNC(=O)C1CC(=O)NC1CCCCCCC1 (centres undefined)	3%	?	-23%	-6%
Cn1nc(-c2ccc(N3CCN(CCO)CC3)c([N+](=O)[O-])c2)c2ccccc2c1=O	2%	17%	?	nt
Cc1ccc2nc(-c3ccco3)c(CC(C)(C)C)n2c1	nt	10µM*	9.2µM*	-25%
O=C(COc1ccc(-c2nnc(N3CCCCC3)c3ccccc23)cc1)N1CCCCC1	2%	?	16µM*	-3%
Cc1nn2c3ccccc3nc2c2ccccc12	4%	?	?	-8%
COc1ccc(-n2cc(-c3ccccc3)c3c(NCCc4ccc(OC)c(OC)c4)ncnc32)cc1	10%	23µM*	21µM*	?
